# Assay outcomes (PubChem)
# Compounds with a hit are over-represented: about 27% of the library has one in this group of screens.
# Cav32 inh: blocks human Cav3.2 T-type calcium channel; O95180; Cav3.2-expressing cells, Fluo-4 calcium fluorescence FDSS; stronger effect = lower value; B-score at 10 µM; hit rate 4% among 100,000; AID 449739;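 active = single-dose well whose peak fluorescence ratio is a statistical outlier from its plate by either plate-standardised score or position-corrected B-score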
# CYP2C9 inhib: human CYP2C9 inhibition; P11712; AID 777; hit rate 20% among 96,000; CYP2C9 Supersomes, luciferin-H conversion, luminescence; inhibition, % at 5 µM;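 active = blocking of liver enzyme CYP2C9 beyond about 50% at 5 µM, limit read from the data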
# CYP2C9 activ: CYP2C9 (human) activation. activation factor at 5 µM. recombinant CYP2C9, luciferin-H conversion, luminescence; stronger effect = higher value; factor 1 = untreated enzyme, 0 = blocked. hit rate 1.4% among 96,000. P11712. AID 1024;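 active = activation factor of 2 or more for CYP2C9 at a 5 µM dose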;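 note: 0 = sulfaphenazole-blocked wells and 1 = vehicle-only wells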
# CYP2C19 act: activators of human cytochrome P450 2C19. recombinant CYP2C19, luciferin-H EGE luminescence; stronger effect = higher value; 0 = fully inhibited enzyme, 1 = untreated enzyme. activation factor at 5 µM. 96,000 tested, under 10 active. AID 1025;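 active = activation factor of at least 2 at 5 µM in the primary screen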;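 note: 0 = wells with 2.5 mM tranylcypromine and 1 = vehicle-only wells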
# Target sequence (P33261 whole entry, looked up): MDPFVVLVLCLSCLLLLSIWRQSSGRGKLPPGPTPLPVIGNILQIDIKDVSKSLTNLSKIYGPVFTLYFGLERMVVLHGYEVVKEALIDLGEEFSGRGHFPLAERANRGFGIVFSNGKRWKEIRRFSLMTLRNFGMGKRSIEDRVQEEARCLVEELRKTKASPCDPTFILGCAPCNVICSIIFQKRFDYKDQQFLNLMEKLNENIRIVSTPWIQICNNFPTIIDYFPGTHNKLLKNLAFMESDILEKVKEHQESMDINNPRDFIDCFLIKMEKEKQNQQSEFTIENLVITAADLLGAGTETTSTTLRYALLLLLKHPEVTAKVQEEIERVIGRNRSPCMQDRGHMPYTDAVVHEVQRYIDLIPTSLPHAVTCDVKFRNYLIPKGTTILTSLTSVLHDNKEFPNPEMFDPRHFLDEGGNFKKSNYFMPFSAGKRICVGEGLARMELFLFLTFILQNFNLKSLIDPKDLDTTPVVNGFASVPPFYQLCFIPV
# CYP2C19 inhib: inhibitors of human CYP2C19; inhibition, % at 5 µM; hit rate 21% among 96,000; P33261; CYP2C19 Supersomes, luciferin-H EGE luminescence, 30 min; AID 778;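 active = CYP2C19 inhibition above a set limit at 5 µM in the primary screen, cut at about 50% in these data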;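 note: plate controls were negative control wells for no effect and 2.5 mM tranylcypromine positive control for full effect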
# * = called active by the depositor; . = no result given.
SMILES,Cav32 inh,CYP2C9 inhib,CYP2C9 activ,CYP2C19 act,CYP2C19 inhib
CCNc1nc(N)nc(Oc2ccc(OCCOc3ccc(Cl)cc3Cl)nn2)n1,-0.0041,80*,0.2,0.1,94*
CCCOC(=O)C1NC(=O)N2C(C(=O)OCCC)C(C)(C)S[C@H]12 (some centres undefined),0.23,.,.,.,.
COc1ccc(NC(=O)Cn2cccc2)c(OC)c1,1.5,28,0.7,0.6,37
Cc1ccc(S(=O)(=O)N(C)CC(O)Cn2c3ccccc3c3ccccc32)cc1 (centres undefined),-0.41,88*,0.1,0.6,44
COCCn1c(C)cc(C(=O)CSc2nnc(-c3cccnc3)n2-c2ccccc2F)c1C,0.6,21,0.8,0.9,13
COc1ccc(CN2C(=O)c3ccccc3C(/C=N\OCc3ccc(C)cc3)C2=O)cc1 (centres undefined),0.42,73*,0.3,0.5,47
COc1ccc(C(=O)c2c(-c3ccsc3)oc3ccc(-c4ccc(OC)cc4)cc23)cc1,-1,.,.,.,.
CC1=C(C(=O)NC(C)c2ccc3c(c2)OCCO3)C2(CCC(C)CC2)OC1=O (centres undefined),-0.016,.,.,.,.
CCOc1ccccc1COC(=O)c1cccc(-n2cnnn2)c1,-2,-76,1.8,0.5,46
O=C1C(NS(=O)(=O)c2cccs2)=C(N2CCN(c3ccccc3)CC2)C(=O)c2ccccc21,1,63*,0.4,0.7,29
Cc1ccc(CCNC(=O)C2CCCN(S(=O)(=O)c3cnc[nH]3)C2)cc1 (centres undefined),-0.63,78*,0.2,0.1,87*
Cc1nc(C)c(C(=O)N/N=C/c2c[nH]c3ccccc23)s1,-0.073,-20,1.2,1,3
O=c1cc2c(nn1Cc1ccc(Cl)cc1Cl)-c1ccccc1CC2,-2.7,67*,0.3,0.5,51*
CCOC(=O)c1cnn(-c2c(Cc3ccccc3)c(C)nc3c(-c4ccccc4)c(C)nn23)c1N,-0.35,1,1,1.3,-26
CC(C)(C)C1CCc2c(C(=O)N/N=C/c3cccs3)csc2C1 (centres undefined),-2.4,63*,0.4,0.7,35
CCCCNCc1cc(Br)c(OCc2cccs2)c(OC)c1,-2.6,-5,1.1,0.4,65*
COc1ccc(CCNC2CC(=O)N(CCc3ccccc3)C2=O)cc1 (centres undefined),0.62,34,0.7,0.3,70*
O=C1c2oc3ccccc3c(=O)c2C(c2cccs2)N1CCCN1CCOCC1 (centres undefined),1,23,0.8,1,2
O=S(=O)(Nc1nccs1)c1ccc(Cl)cc1,-3.4*,50*,0.5,0.8,21
CCOC(=O)c1cccc(NC(=O)CSc2nc3cccnc3n2C)c1,-2.3,49,0.5,0.4,58*
Cc1ccc(CCN2CC(C(=O)NCCCN3CCOCC3)CC2=O)cc1 (centres undefined),0.44,-10,1.1,1.1,-9
Cc1sc2ncn(CC(=O)OCC(=O)NC(C)(C)C)c(=O)c2c1C,0.14,36,0.6,0.7,26
CC(C)(C)c1cccc(Oc2nn[nH]n2)c1,0.013,-8,1.1,0.3,72*
COc1nnc(-c2ccc(N3CCOCC3)c(NC(=O)c3ccco3)c2)c2ccccc12,-0.43,65*,0.3,0.8,25
CC(Oc1ccc(Cl)cc1Cl)c1nc(-c2ccc(NC(=O)c3cccnc3)cc2)no1 (centres undefined),0.51,96*,0,0.4,64*
COc1cc(C[C@H](C)[C@H](C)Cc2ccc3c(c2)OCO3)ccc1O,-0.12,.,.,.,.
CCCCC(=O)Nc1nc(C)c(-c2csc(Nc3ccccc3OC)n2)s1,-0.15,41,0.6,0.9,10
Fc1cccc2sc(Nc3nnc(-c4ccccc4)o3)nc12,-5*,.,.,.,.
